Results on five compounds are retold here after PubChem BioAssay.

For experiment [1], the system named is PRMT1 (protein arginine N-methyltransferase 1). Put plainly: PRMT1 binders on small-molecule microarrays, primary screen, biochemical, small-molecule microarray, 635 nm fluorescence (AID 1088).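 Also: binding of Prmt1 protein to compounds spotted on small-molecule microarray slides.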 The conditions noted are these: small-molecule microarray binding, higher = more signal.
Experiment [2] can be described thus: yeast growth modulation, basal conditions, primary screen, YJM789 clinical isolate, OD600, 24 h (AID 1089).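 Also: growth of clinical yeast isolate S. cerevisiae YJM 789 seeded 1000 cells per well; test concentration not given here.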 The conditions noted are these: S. cerevisiae YJM789 growth, higher = more signal, called active from +8 up or from −8 down.
Experiment [3] is described as follows: fission yeast growth modulation, primary screen, strain 972, OD600, 24 h, no modulator (AID 1090).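 Also: basal condition with compound alone and no growth modifier present; test concentration not given here.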 The conditions noted are these: S. pombe 972 growth, higher = more signal, called active from +8 up or from −8 down.
Experiment [4] is described as follows: S. cerevisiae growth modulation with rapamycin, primary screen, strain BY4716, OD600, 96 h (AID 1091). Also: test concentration not given here. The conditions noted are these: higher = more signal, called active from +8 up or from −8 down.
For experiment [5], the target named is Torsin-1A-interacting protein 2 (Homo sapiens) (UniProt Q8NFQ8). Description: LULL1 binders on small-molecule microarray, primary screen, cell lysate, human LULL1 lysate, 635/667 nm fluorescence (AID 1092).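 Also: probe is lysate of COS7 cells overexpressing human LULL1; score merges per-feature 667 nm fluorescence with signal-to-noise.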 The conditions noted are these: hLULL1 lysate binding, 635 nm fluorescence, higher = more signal.
Torsin-1A-interacting protein 2 (Homo sapiens), sequence (Q8NFQ8 whole entry, looked up): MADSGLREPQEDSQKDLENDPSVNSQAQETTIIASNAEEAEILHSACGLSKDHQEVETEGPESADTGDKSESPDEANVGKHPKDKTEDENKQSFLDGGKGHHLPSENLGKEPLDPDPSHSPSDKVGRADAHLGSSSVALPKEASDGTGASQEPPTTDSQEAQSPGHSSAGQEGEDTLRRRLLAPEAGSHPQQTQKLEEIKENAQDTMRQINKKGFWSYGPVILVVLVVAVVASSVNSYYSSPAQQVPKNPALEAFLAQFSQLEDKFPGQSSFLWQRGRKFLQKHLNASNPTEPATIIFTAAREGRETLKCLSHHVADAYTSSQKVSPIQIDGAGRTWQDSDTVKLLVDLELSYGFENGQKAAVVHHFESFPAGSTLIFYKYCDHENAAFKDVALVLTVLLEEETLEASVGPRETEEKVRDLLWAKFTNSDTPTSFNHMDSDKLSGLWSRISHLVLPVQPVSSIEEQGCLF
A short description of experiment [6]: E. coli growth modulation, two-sided OD650, primary screen, E. coli filamentation project, strain DRC41, 24 h (AID 1093).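 Also: MC1000 strain lacking acrAB efflux and sulA so SOS filamentation is blocked; test concentration not given here.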 Conditions: OD650, 24 h, higher = more signal, called active from +8 up or from −8 down.
Experiment [7] is described as follows: small-molecule microarray binders of probe aLefty2, primary screen, biochemical, biotinylated probe, 635/667 nm fluorescence (AID 1094).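 Also: score merges spot fluorescence near 667 nm with spot signal-to-noise ratio.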 Conditions: higher = more signal.
The test system of experiment [8] is Noggin (protein binding on small-molecule microarray). Put plainly: Noggin binders on small-molecule microarray, primary screen, biochemical, 635/667 nm fluorescence (AID 1095).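 Also: score merges 667 nm feature fluorescence with signal to noise over triplicate slides.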 Conditions: 635 nm fluorescence, higher = more signal.
Experiment [9] has as its target Neurogenic locus notch homolog protein 3 (Homo sapiens) (UniProt Q9UM47). Put plainly: NOTCH3 binders on small-molecule microarray, primary screen, biochemical, 635/667 nm fluorescence (AID 1096). Conditions: NOTCH3 binding, 635 nm fluorescence, higher = more signal.
Experiment [10] can be described thus: small-molecule microarray binders of probe aEGFR, primary screen, biochemical, biotinylated probe, 635/667 nm fluorescence (AID 1097).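 Also: probe is a biotinylated anti-EGFR antibody binding compounds printed on slides; score combines fluorescence near 667 nm and signal to noise of each spot.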 The conditions noted are these: higher = more signal.
Experiment [11] has as its system Plasmodium falciparum Sir2 (PF13_0152, Sir2A). Description: pfSir2 binders on small-molecule microarrays, primary screen, biochemical, small-molecule microarray, 635 nm fluorescence (AID 1098).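 Also: score merges spot fluorescence intensity with its signal-to-noise ratio.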 The conditions noted are these: small-molecule microarray binding, fluorescence 635 nm; higher = more signal.
Experiment [12] is described as follows: small-molecule microarray binders of probe aDKK1, primary screen, biochemical, biotinylated probe, 635/667 nm fluorescence (AID 1099).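 Also: score merges 667nm spot fluorescence with signal to noise across triplicate slides; reference of the scale not given here.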 Conditions: higher = more signal.
A short description of experiment [13]: small-molecule microarray binders of probe aCHRDL2, primary screen, biochemical, biotinylated probe, 635/667 nm fluorescence (AID 1100). Conditions: higher = more signal.
Experiment [14] is described as follows: splicing luciferase reporter signal modulators, primary screen, spliceosome inhibition project, cell-based, HEK293, splice +/- reporter (AID 1101).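 Also: HEK293 cells carrying a splicing-competent luciferase reporter gene; test concentration not given here.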 Conditions: luminescence, 24 h, higher = more signal, called active from +8 up or from −8 down. For orientation: A reporter such as luciferase makes a cellular process visible.
The target in experiment [15] is Fibroblast growth factor 10 (Homo sapiens) (UniProt O15520). Description: FGF10 binders on small-molecule microarrays, primary screen, biochemical, small-molecule microarray, 635 nm fluorescence (AID 1102). Conditions: FGF10 binding, fluorescence 635 nm, higher = more signal.
Fibroblast growth factor 10 (Homo sapiens), sequence (O15520 whole entry, looked up): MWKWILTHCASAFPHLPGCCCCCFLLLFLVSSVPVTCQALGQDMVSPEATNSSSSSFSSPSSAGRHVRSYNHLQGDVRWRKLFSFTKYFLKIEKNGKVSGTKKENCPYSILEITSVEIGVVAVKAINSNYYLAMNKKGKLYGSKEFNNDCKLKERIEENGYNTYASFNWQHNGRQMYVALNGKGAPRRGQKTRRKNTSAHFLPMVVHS
Experiment [16] relates to glycogen synthase kinase-3 (GSK3A per assay name; protocol says GSK3B). Put plainly: GSK3 binders on small-molecule microarrays, primary screen, biochemical, small-molecule microarray, 635 nm fluorescence, GSK3A (AID 1103). Also: the record names both GSK3A and GSK3B. Conditions: small-molecule microarray binding, fluorescence 635 nm; higher = more signal.
In experiment [17] the target is Epidermal growth factor receptor (Homo sapiens) (UniProt P00533). Put plainly: EGFR binders on small-molecule microarrays, primary screen, biochemical, small-molecule microarray, 635 nm fluorescence (AID 1104).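 Also: score merges 667 nm emission intensity with spot signal to noise over triplicate slides.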 The conditions noted are these: EGFR binding, higher = more signal.
Epidermal growth factor receptor (Homo sapiens), sequence (P00533 whole entry, looked up): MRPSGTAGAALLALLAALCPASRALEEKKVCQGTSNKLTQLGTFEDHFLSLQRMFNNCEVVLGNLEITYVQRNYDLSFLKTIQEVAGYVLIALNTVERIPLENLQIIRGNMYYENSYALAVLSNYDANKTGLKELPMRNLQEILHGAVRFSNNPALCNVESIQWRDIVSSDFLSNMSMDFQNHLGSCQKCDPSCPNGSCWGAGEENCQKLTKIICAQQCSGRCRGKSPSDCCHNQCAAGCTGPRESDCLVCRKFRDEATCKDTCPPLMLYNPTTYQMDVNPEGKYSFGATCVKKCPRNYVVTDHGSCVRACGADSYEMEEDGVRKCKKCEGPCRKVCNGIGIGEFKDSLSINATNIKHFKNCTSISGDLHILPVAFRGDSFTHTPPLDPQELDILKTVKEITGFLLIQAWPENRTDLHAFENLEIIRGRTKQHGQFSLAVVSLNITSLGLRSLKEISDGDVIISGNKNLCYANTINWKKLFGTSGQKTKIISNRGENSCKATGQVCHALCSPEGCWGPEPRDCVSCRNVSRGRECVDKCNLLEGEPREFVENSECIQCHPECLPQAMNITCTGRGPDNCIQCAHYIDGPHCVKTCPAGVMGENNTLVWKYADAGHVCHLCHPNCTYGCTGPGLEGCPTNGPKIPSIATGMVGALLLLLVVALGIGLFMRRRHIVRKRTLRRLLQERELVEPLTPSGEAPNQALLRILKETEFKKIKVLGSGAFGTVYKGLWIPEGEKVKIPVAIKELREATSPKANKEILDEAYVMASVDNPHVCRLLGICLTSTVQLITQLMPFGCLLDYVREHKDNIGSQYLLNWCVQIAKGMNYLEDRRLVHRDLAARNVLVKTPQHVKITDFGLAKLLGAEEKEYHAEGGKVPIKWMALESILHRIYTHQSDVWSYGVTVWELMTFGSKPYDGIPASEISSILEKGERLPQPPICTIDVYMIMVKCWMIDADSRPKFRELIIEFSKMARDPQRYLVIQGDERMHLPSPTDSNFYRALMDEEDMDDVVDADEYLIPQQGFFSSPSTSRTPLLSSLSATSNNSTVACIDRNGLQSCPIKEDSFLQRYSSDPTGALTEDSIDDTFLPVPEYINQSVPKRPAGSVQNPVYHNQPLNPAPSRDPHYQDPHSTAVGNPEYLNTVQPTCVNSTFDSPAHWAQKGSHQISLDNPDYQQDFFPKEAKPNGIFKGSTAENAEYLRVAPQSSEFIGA
Experiment [18] has as its target Follistatin-related protein 3 (Homo sapiens) (UniProt O95633). Description: FSTL3 binders on small-molecule microarrays, primary screen, biochemical, small-molecule microarray, 635 nm fluorescence (AID 1105).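 Also: score merges emission near 667 nm and signal to noise per printed spot across three slides.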 Conditions: FSTL3 binding, higher = more signal.
Experiment [19] deals with Dickkopf-related protein 1 (Homo sapiens) (UniProt O94907). Put plainly: DKK1 binders on small-molecule microarrays, primary screen, biochemical, small-molecule microarray, 635 nm fluorescence scan (AID 1106).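 Also: score merges emission near 667 nm with signal to noise over three replicate slides.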 Conditions: DKK1 binding, higher = more signal.
Dickkopf-related protein 1 (Homo sapiens), sequence (O94907 whole entry, looked up): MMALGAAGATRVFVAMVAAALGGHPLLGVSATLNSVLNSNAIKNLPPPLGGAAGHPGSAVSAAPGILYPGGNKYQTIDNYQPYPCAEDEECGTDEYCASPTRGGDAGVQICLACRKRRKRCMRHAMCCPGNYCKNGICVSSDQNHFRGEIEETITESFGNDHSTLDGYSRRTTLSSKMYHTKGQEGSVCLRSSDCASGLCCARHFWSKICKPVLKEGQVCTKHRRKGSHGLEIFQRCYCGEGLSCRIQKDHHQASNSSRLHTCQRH
In experiment [20] the test system is Inhibin beta A chain (activin A). Description: INHBA (activin A) binders on microarrays, primary screen, biochemical, small-molecule microarray, 635 nm fluorescence scan (AID 1107).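 Also: mouse activin A protein probed at 4.33 µg/mL on printed slides; score merges bound-protein fluorescence near 667 nm with spot signal-to-noise.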 The conditions noted are these: small-molecule microarray binding, higher = more signal.

Calls of active or inactive are those of the source.

Follistatin-related protein 3 (Homo sapiens), sequence (O95633 whole entry, looked up): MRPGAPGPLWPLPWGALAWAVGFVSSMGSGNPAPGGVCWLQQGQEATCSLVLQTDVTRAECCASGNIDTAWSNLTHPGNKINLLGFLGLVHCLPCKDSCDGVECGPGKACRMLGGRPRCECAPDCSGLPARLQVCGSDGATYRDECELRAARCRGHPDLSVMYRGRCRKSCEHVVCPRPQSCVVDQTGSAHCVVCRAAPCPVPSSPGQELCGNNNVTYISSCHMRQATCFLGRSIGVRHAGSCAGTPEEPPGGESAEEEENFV
Neurogenic locus notch homolog protein 3 (Homo sapiens), sequence (Q9UM47 whole entry, looked up): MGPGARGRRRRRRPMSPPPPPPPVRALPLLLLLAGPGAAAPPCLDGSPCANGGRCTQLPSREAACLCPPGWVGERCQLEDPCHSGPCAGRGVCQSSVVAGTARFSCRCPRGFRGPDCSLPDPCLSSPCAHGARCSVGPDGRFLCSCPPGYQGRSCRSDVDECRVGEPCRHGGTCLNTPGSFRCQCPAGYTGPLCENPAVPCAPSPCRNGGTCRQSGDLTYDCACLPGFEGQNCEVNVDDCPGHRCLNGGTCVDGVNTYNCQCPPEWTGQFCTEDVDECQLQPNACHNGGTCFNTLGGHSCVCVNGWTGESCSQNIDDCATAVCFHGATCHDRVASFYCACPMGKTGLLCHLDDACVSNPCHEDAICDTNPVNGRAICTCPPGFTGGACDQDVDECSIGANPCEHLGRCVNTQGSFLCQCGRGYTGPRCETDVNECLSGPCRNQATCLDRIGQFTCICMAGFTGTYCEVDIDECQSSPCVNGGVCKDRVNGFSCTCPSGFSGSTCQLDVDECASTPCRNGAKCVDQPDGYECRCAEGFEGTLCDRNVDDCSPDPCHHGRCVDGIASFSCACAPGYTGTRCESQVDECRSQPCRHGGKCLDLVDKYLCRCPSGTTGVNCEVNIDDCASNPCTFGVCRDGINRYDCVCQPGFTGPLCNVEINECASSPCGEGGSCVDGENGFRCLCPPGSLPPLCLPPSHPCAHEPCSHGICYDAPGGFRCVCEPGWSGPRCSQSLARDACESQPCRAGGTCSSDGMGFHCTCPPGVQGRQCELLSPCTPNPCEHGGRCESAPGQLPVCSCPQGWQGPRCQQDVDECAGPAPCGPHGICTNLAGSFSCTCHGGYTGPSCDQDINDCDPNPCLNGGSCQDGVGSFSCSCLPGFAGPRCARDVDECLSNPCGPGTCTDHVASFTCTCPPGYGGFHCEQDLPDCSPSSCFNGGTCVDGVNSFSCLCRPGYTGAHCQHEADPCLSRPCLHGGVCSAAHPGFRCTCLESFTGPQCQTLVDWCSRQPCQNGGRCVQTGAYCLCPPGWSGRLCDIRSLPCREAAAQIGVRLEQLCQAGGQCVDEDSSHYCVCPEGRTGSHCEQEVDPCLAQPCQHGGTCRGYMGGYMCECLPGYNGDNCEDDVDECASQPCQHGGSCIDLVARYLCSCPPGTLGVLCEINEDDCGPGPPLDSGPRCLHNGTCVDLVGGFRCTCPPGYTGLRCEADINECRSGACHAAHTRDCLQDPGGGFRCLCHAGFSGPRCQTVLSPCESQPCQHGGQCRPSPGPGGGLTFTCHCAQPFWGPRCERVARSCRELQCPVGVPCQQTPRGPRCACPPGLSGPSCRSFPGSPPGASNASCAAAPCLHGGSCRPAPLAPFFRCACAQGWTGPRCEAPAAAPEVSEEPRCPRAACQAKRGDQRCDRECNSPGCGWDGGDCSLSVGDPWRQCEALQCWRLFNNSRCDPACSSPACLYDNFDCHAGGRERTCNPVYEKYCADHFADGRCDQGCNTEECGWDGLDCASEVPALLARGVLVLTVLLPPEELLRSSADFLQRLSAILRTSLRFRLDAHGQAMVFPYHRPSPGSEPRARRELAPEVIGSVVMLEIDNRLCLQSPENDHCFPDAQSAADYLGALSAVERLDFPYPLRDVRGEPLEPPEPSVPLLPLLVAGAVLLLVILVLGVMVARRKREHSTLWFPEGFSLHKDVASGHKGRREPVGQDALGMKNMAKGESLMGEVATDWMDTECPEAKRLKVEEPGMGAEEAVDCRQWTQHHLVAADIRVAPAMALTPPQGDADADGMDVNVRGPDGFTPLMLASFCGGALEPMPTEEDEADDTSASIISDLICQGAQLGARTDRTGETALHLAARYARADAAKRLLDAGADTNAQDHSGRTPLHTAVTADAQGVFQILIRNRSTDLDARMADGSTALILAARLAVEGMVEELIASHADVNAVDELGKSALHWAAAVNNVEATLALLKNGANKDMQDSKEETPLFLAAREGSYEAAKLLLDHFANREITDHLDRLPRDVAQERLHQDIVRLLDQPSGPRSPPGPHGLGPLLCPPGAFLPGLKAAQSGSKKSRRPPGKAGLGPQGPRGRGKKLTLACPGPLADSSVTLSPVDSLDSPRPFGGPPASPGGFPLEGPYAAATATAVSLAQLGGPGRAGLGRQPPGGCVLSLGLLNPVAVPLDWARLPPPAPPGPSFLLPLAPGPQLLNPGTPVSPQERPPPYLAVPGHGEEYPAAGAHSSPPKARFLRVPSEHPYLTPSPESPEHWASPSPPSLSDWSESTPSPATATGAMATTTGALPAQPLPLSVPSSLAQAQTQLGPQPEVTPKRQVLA

Consider `CCN(CC)c1ccc(N2CC=CC34O[C@@H]5C=CCCOC(=O)C5[C@H]3C(=O)N(CCCO)[C@@H]4C2=O)cc1` (stereo not given in full), for which the composite z-score in [1] is -0.664; in experiment [5], -1.02; in experiment [7], -0.122; in experiment [8], 0.232; in experiment [9] it was -0.155; in experiment [10] it was -0.162. The composite z-score in [11] is -1.99; in experiment [12], -0.404; in experiment [13] it was -0.373; in [15], -0.344; in experiment [16], -0.0608; in experiment [17], -0.365. The results for the composite z-score in experiment [18], in experiment [19] and in [20] were -0.0243, -0.174 and 1.5, respectively. For the same compound, the z-score is -0.452 (inactive) in experiment [2]; -0.983 (inactive) in experiment [3]; -0.282 (inactive) in experiment [4]; 1.87 (inactive) in experiment [6]; -0.542 (inactive) in experiment [14].

Turning to `O=C1OCCC=C[C@H]2OC34C=CCN(c5ccc6ccccc6c5)C(=O)[C@H]3N(CCCCCCO)C(=O)[C@@H]4C12` (stereo not given in full), the composite z-score was 0.864 in experiment [1]; 0.911 in experiment [5]; -0.087 in experiment [7]; -1.63 in [8]; -0.228 in [9]; -0.178 in [10]. For the same compound, the composite z-score in experiment [11] is 0.924; in experiment [12], -0.0082; in experiment [13], 0.187; in experiment [15], -0.916; in [16] it was -0.817; in experiment [17], -1.07. The composite z-score is -0.917 in experiment [18], -1.26 in [19] and 0.56 in experiment [20]. Moreover, the z-score in [2] is 0.494 (inactive); in experiment [3] it was -1.55 (inactive); in experiment [4], 0.22 (inactive); in experiment [6], 0.67 (inactive); in experiment [14] it was -0.225 (inactive).

With `COC(=O)[C@@]1(Cc2ccc(F)cc2)[C@H]2c3cc(C(=O)N(C)C)n(Cc4ccccn4)c3C[C@H]2CN1C(=O)c1ccccc1`, the composite z-score in experiment [1] was 0.837; in experiment [5], 3.7; in [7], -0.153; in [8], 0.321; in experiment [9], 1.01; in [10], 0.533. Moreover, the composite z-score in experiment [11] came to 1.19; in [12], 1.37; in experiment [13] it was 1.14; in experiment [15], 0.214; in [16] it was 1.08; in experiment [17], 0.328. Also, the composite z-score in experiment [18] stood at 0.706; in experiment [19], 0.116; in experiment [20], 1.24. Besides, the z-score is -0.602 (inactive) in experiment [2]; -0.306 (inactive) in [3]; -0.545 (inactive) in experiment [4]; -0.0591 (inactive) in experiment [6]; -2.82 (inactive) in experiment [14].

On to `C[C@]1(C(=O)NCC(F)(F)F)c2ccccc2C(=O)N(Cc2cc(F)cc(C(F)(F)F)c2)[C@H]1c1ccc(CO)cc1`, for which the composite z-score is 1.38 in experiment [1]; 2.67 in [5]; 0.341 in experiment [7]; -0.16 in experiment [8]; -0.255 in [9]; 0.52 in [10]. Moreover, the composite z-score in experiment [11] is 1.54; in [12], 1.64; in [13], 0.572; in experiment [15], 0.257; in [16], -0.12; in experiment [17], 0.0376. For the same compound, the composite z-score in [18] is -0.66; in experiment [19] it was -0.609; in experiment [20] it was -0.461. Besides, the z-score in [2] is 0.49 (inactive); in [3], -0.936 (inactive); in experiment [4], -0.563 (inactive); in [6], -0.951 (inactive); in experiment [14], -0.633 (inactive).

Take `COC(=O)[C@@]1(Cc2ccc(F)cc2)[C@H]2c3cc(C(=O)N(C)C)n(CCCNc4ccc(C(F)(F)F)cc4Cl)c3C[C@H]2CN1C(=O)c1ccccc1`: the composite z-score in experiment [1] is 1.41; in experiment [5] it was 3.36; in [7], 0.555; in [8], 0.282; in [9], 1.02; in experiment [10], 0.361. Moreover, the composite z-score was 1.08 in experiment [11]; 1.4 in experiment [12]; 1.38 in experiment [13]; 0.808 in [15]; 1.29 in experiment [16]; -0.19 in experiment [17]. The figures for the composite z-score in experiment [18], in experiment [19] and in [20] were 1.2, -0.667 and -0.0131, respectively. Moreover, the z-score in experiment [2] was 0.406 (inactive); in experiment [3], 1.06 (inactive); in [4], 5.11 (inactive); in experiment [6], -1.3 (inactive); in [14], -1.75 (inactive).
